Targets with the largest changes are over-represented here; the source holds about 21,000 in all.
Compound: Cc1cc(ccc1-c1ccccc1)C(=O)N1CCCN(CC1)C(=O)CCl [compound 10]
Experiment: probe-labelled cysteine peptide fold change vs DMSO (competition) (log2 fold change); higher = less target engagement (more negative = stronger competition)
Conditions: 10 µM; THP-1; incubation time: 4 h
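Further: competitive profiling in live THP-1 cells: cysteine peptides tagged with an iodoacetamide desthiobiotin (IA-DTB) probe, intensity after compound treatment relative to DMSO-treated cells.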

Sequence of UniProt P63010 (P63010 whole entry, looked up): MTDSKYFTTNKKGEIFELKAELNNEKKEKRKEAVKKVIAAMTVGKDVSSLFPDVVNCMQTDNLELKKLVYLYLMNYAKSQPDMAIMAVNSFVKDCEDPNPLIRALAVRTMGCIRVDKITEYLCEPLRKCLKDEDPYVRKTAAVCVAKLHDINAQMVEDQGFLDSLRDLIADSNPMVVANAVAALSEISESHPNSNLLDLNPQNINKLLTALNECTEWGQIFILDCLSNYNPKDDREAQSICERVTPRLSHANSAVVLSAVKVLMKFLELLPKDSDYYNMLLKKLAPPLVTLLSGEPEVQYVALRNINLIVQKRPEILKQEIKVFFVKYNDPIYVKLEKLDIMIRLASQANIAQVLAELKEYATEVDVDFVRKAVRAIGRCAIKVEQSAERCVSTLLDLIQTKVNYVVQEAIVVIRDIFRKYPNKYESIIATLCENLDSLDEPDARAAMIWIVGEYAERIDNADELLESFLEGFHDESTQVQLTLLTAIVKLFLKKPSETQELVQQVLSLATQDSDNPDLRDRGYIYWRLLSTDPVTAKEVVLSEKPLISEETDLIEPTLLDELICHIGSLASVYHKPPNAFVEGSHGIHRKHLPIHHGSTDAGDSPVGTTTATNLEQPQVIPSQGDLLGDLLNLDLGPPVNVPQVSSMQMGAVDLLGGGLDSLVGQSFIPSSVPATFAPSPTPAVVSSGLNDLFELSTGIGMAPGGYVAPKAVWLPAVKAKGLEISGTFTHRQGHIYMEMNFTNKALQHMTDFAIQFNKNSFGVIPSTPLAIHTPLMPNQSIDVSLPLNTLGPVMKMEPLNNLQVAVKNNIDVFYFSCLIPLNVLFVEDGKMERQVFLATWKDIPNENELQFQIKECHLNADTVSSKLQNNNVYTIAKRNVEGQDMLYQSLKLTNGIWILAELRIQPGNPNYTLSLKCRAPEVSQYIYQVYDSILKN
Sequence of UniProt P32121 (P32121 whole entry, looked up): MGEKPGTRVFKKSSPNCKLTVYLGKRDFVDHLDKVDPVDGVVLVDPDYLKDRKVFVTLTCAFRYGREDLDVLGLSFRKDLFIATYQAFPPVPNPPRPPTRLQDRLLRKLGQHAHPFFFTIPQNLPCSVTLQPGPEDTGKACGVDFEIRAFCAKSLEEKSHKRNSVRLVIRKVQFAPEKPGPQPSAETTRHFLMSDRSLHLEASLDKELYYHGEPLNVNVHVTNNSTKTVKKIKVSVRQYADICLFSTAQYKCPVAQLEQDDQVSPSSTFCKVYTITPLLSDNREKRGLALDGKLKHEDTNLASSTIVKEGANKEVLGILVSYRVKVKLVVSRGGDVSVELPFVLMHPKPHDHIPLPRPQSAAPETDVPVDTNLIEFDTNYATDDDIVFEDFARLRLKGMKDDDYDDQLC
Sequence of UniProt Q9NQW6 (Q9NQW6 whole entry, looked up): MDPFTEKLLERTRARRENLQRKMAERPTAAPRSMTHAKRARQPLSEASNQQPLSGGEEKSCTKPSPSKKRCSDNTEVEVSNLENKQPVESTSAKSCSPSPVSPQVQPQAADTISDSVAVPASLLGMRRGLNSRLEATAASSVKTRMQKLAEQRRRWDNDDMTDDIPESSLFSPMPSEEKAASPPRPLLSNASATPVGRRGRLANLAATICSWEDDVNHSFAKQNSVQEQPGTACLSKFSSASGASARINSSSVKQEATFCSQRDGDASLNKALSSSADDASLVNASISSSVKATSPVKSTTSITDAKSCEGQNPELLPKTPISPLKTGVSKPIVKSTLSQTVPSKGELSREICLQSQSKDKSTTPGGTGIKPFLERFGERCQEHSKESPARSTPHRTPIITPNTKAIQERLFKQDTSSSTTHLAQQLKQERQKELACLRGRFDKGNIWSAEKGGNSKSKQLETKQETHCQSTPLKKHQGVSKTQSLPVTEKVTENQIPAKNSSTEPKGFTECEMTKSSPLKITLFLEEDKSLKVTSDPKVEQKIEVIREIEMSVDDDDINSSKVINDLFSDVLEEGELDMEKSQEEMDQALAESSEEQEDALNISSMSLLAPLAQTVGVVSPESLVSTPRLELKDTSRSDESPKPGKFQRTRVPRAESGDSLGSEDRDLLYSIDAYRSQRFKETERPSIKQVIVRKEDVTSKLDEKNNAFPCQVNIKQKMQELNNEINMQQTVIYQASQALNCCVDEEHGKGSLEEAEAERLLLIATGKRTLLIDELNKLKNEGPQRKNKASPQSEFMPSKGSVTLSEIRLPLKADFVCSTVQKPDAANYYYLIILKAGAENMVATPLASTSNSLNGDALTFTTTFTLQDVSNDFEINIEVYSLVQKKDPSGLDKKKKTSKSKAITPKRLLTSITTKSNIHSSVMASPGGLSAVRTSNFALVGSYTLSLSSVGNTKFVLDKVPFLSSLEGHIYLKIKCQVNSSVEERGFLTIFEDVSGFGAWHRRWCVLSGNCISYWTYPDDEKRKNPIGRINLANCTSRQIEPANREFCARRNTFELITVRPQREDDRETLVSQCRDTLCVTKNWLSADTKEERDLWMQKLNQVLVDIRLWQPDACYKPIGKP
Sequence of UniProt Q13740 (Q13740 whole entry, looked up): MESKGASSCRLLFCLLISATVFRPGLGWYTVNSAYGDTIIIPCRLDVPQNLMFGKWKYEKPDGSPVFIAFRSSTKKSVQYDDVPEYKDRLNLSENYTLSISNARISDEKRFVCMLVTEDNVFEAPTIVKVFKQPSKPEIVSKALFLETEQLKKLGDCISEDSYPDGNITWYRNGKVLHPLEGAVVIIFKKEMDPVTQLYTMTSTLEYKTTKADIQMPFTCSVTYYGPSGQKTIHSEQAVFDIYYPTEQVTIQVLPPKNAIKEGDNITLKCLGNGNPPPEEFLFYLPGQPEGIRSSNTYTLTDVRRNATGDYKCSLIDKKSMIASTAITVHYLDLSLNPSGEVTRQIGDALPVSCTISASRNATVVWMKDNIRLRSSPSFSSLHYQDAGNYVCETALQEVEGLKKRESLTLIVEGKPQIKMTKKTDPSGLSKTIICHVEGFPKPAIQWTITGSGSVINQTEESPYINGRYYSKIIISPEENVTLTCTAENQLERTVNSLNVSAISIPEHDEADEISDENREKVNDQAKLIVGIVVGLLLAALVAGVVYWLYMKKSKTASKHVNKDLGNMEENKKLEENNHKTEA
Sequence of UniProt O43488 (O43488 whole entry, looked up): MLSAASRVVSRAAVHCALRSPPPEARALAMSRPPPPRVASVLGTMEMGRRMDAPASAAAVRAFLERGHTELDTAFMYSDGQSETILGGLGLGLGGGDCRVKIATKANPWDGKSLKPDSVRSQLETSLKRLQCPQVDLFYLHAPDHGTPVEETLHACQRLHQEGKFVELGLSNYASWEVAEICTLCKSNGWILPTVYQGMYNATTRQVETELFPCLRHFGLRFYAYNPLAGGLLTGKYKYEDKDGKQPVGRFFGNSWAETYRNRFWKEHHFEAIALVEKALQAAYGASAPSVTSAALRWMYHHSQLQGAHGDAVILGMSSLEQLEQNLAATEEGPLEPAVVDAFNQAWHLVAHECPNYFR
Sequence of UniProt O14672 (O14672 whole entry, looked up): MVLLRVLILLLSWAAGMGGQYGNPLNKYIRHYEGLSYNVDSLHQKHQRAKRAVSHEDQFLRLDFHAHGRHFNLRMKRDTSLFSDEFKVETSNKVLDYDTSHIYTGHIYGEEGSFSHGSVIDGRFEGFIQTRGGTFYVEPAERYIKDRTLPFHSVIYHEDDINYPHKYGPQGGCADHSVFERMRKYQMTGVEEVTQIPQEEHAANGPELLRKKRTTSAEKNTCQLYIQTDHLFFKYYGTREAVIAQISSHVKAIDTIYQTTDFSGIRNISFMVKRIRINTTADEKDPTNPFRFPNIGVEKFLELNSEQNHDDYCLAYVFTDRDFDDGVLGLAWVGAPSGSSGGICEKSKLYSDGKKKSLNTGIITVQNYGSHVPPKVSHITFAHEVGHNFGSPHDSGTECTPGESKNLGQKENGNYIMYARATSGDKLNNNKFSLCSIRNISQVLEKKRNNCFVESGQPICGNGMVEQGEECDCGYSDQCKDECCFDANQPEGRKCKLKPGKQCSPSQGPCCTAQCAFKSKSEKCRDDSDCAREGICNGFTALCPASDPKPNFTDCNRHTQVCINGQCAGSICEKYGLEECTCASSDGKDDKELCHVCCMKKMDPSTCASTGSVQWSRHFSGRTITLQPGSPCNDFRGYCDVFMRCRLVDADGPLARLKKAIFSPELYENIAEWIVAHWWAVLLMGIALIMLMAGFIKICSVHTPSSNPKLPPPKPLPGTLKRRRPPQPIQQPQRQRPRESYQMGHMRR
Sequence of UniProt O43823 (O43823 whole entry, looked up): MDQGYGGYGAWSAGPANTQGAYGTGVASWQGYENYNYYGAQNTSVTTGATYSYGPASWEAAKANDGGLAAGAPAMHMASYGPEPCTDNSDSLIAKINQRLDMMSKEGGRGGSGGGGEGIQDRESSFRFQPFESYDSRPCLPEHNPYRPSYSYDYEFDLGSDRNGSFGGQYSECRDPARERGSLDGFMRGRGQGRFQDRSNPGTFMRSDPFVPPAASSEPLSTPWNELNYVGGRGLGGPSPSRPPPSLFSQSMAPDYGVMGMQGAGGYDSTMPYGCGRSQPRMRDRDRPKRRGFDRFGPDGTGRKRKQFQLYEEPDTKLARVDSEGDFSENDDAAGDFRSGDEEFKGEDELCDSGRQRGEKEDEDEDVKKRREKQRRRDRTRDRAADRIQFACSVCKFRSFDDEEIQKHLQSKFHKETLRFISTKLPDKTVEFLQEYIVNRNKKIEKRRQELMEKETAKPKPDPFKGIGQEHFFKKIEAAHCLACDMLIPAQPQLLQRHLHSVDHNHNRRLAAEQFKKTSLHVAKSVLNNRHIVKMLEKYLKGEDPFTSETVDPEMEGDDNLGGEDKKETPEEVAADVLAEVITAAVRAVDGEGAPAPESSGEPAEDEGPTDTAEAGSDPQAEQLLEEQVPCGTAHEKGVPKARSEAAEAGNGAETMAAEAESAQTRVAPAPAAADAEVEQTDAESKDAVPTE
Sequence of UniProt O00244 (O00244 whole entry, looked up): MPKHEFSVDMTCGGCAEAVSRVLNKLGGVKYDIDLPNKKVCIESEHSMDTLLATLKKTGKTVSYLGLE

Target | probe-labelled cysteine peptide fold change
APBB1IP_Q7Z5R6_401_YLCCDDTR (UniProt Q7Z5R6) | -0.318
ACOX1_Q15067_392_AFTSWTANTGIEACR (UniProt Q15067) | 0.0592
ARPC1B_O15143_227_VAWVSHDSTVCLADADKK (UniProt O15143) | 0.103
ADAM10_O14672_222_NTCQLYIQTDHLFFK (UniProt O14672) | 0.033
ANKMY2_Q8IV38_390_LDVNSNCVNEEQPEAEVGISQK (UniProt Q8IV38) | -0.281
ATP5F1A_P25705_244_KLYCIYVAIGQK (UniProt P25705) | -1.08
ATIC_P31939_101_VVACNLYPFVK (UniProt P31939) | 0.119
AKAP8_O43823_395_IQFACSVCK (UniProt O43823) | 0.0747
ALDOA_P04075_178_YASICQQNGIVPIVEPEILPDGDHDLKR (UniProt P04075) | 0.281
ATP2B1_P20020_463+473_HLDACETMGNATAICSDK (UniProt P20020) | -0.241
ANKRD50_Q9ULJ7_113_QALAFHFCK (UniProt Q9ULJ7) | 1.31
ATOX1_O00244_41_VCIESEHSMDTLLATLKK (UniProt O00244) | 0.237
ATP6V1B2_P21281_425_DHADVSNQLYACYAIGK (UniProt P21281) | 0.162
ATM_Q13315_2323_KLDASCAANNPSLK (UniProt Q13315) | -0.12
ANKHD1_Q8IWZ3_1716_GGCNITAIQDVTGAHIDVDK (UniProt Q8IWZ3) | 0.183
ASPSCR1_Q9BZE9_224+225_GDLSRPEDADTSGPCCEHTQEK (UniProt Q9BZE9) | -0.786

Target | probe-labelled cysteine peptide fold change
AP2B1_P63010_565_PLISEETDLIEPTLLDELICHIGSLASVYHKPPNAFVEGSHGIHR (UniProt P63010) | 0.119
ANLN_Q9NQW6_1037_INLANCTSR (UniProt Q9NQW6) | -0.121
ATIC_P31939_575_VVIEACDELGIILAHTNLR (UniProt P31939) | 0.103
ALDH9A1_P49189_45_VIATFTCSGEK (UniProt P49189) | -0.00832
ATP6V1A_P38606_138_WDFTPCK (UniProt P38606) | -1.09
ALCAM_Q13740_270_CLGNGNPPPEEFLFYLPGQPEGIR (UniProt Q13740) | -0.0239
ATN1_P54259_851_APVECPSLGPVPHRPPFEPGSAVATVPPYLGPDTPALR (UniProt P54259) | -0.143
AKR7A2_O43488_132+156_RLQCPQVDLFYLHAPDHGTPVEETLHACQR (UniProt O43488) | -0.245
ATP2B4_P23634_632_TVIEPMACDGLR (UniProt P23634) | -0.0204
AKR1B1_P15121_299_VCALLSCTSHK (UniProt P15121) | -0.208
ALG13_Q9NP73_86_ADLVISHAGAGSCLETLEK (UniProt Q9NP73) | -0.211
AGL_P35573_126_VGADNHVLPLDCVTLQTFLAK (UniProt P35573) | 0.128
ARHGEF6_Q15052_530_IVVHCNNNQDFQEWLEQLNR (UniProt Q15052) | 0.0109
ARHGEF6_Q15052_319_VGGCLLSLMPHFK (UniProt Q15052) | -0.297
ARRB2_P32121_126_KLGQHAHPFFFTIPQNLPCSVTLQPGPEDTGK (UniProt P32121) | -0.12

Same assay, conditions: 50 µM; THP-1; incubation time: 4 h

Target | probe-labelled cysteine peptide fold change
APBB1IP_Q7Z5R6_401_YLCCDDTR (UniProt Q7Z5R6) | -0.372
ACOX1_Q15067_392_AFTSWTANTGIEACR (UniProt Q15067) | 0.0993
ARPC1B_O15143_227_VAWVSHDSTVCLADADKK (UniProt O15143) | -0.0807
ADAM10_O14672_222_NTCQLYIQTDHLFFK (UniProt O14672) | 0.208
ANKMY2_Q8IV38_390_LDVNSNCVNEEQPEAEVGISQK (UniProt Q8IV38) | -0.0242
ATP5F1A_P25705_244_KLYCIYVAIGQK (UniProt P25705) | 0.236
ATIC_P31939_101_VVACNLYPFVK (UniProt P31939) | 0.0511
AKAP8_O43823_395_IQFACSVCK (UniProt O43823) | -0.348
ALDOA_P04075_178_YASICQQNGIVPIVEPEILPDGDHDLKR (UniProt P04075) | -0.12
ATP2B1_P20020_463+473_HLDACETMGNATAICSDK (UniProt P20020) | 0.05
ANKRD50_Q9ULJ7_113_QALAFHFCK (UniProt Q9ULJ7) | 1.7
ATOX1_O00244_41_VCIESEHSMDTLLATLKK (UniProt O00244) | -0.215
ATP6V1B2_P21281_425_DHADVSNQLYACYAIGK (UniProt P21281) | 0.207
ATM_Q13315_2323_KLDASCAANNPSLK (UniProt Q13315) | -0.242
ANKHD1_Q8IWZ3_1716_GGCNITAIQDVTGAHIDVDK (UniProt Q8IWZ3) | 0.0508
ASPSCR1_Q9BZE9_224+225_GDLSRPEDADTSGPCCEHTQEK (UniProt Q9BZE9) | -1.37

Target | probe-labelled cysteine peptide fold change
AP2B1_P63010_565_PLISEETDLIEPTLLDELICHIGSLASVYHKPPNAFVEGSHGIHR (UniProt P63010) | -0.142
ANLN_Q9NQW6_1037_INLANCTSR (UniProt Q9NQW6) | -0.171
ATIC_P31939_575_VVIEACDELGIILAHTNLR (UniProt P31939) | 0.126
ALDH9A1_P49189_45_VIATFTCSGEK (UniProt P49189) | 0.0216
ATP6V1A_P38606_138_WDFTPCK (UniProt P38606) | -3.27
ALCAM_Q13740_270_CLGNGNPPPEEFLFYLPGQPEGIR (UniProt Q13740) | 0.0758
ATN1_P54259_851_APVECPSLGPVPHRPPFEPGSAVATVPPYLGPDTPALR (UniProt P54259) | -0.422
AKR7A2_O43488_132+156_RLQCPQVDLFYLHAPDHGTPVEETLHACQR (UniProt O43488) | -0.374
ATP2B4_P23634_632_TVIEPMACDGLR (UniProt P23634) | -0.262
AKR1B1_P15121_299_VCALLSCTSHK (UniProt P15121) | -2.38
ALG13_Q9NP73_86_ADLVISHAGAGSCLETLEK (UniProt Q9NP73) | -0.753
AGL_P35573_126_VGADNHVLPLDCVTLQTFLAK (UniProt P35573) | 0.0379
ARHGEF6_Q15052_530_IVVHCNNNQDFQEWLEQLNR (UniProt Q15052) | 0.158
ARHGEF6_Q15052_319_VGGCLLSLMPHFK (UniProt Q15052) | -0.105
ARRB2_P32121_126_KLGQHAHPFFFTIPQNLPCSVTLQPGPEDTGK (UniProt P32121) | -0.146

— the supplement of paper PMC12067093, “Discovery and optimisation of a covalent ligand for TRIM25 and its application to targeted protein ubiquitination” (Chemical Science, 2025)
